Measured values from PubChem BioAssay (EPA / NIEHS).
Activity calls are given as the source filed them. The calls were made as follows: active = hit-call score of the fitted dose curve at least 0.9, where 1 is the maximum; inactive = score below 0.9. Peptide text beside a SMILES is read from it.

Assays:
[1] = target: Nuclear respiratory factor 1 (Homo sapiens) (UniProt Q16656); experiment: ATG_NRF1_CIS: Attagene CIS-FACTORIAL HepG2 Assay for human Nuclear Respiratory Factor 1 (NRF1) Orphan Gene (AID 2282987); settings: HepG2 NRF1 cis-element reporter, Attagene multiplex; actives raise or lower the signal
How it was run: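 Endogenous NRF1-driven reporter transcription measured in transiently transfected human HepG2 liver cells. Readout: reporter mRNA by RT-PCR and capillary electrophoresis with fluorescence detection, 24 h post-dosing. Gain or loss of signal fitted relative to DMSO baseline.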

[2] = target: Myc proto-oncogene protein (Homo sapiens) (UniProt P01106); experiment: ATG_Myc_CIS: Attagene CIS-FACTORIAL HepG2 Assay for human Myelocytomatosis (Myc) Proto-Oncogene Transcription Factor (AID 2282990); settings: HepG2, Attagene cis-reporter transcription factor activity; actives raise or lower the signal
How it was run: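 DMSO-normalised, bidirectionally fitted reporter mRNA signal. HepG2 cells transfected with cis reporter constructs, treated 24 h; transcripts detected by RT-PCR, 6-FAM primer extension and CE.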

[3] = ATG_NF_kB_CIS: Attagene CIS-FACTORIAL HepG2 Assay for human Nuclear Factor Kappa B (NF-kB) (AID 2282991); settings: HepG2 Attagene cis-factorial NF-kB reporter mRNA; actives raise or lower the signal
How it was run: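 Read-out: reporter transcript levels quantified by RT-PCR plus capillary electrophoresis of 6-FAM-labelled, HpaI-cut fragments. Transfected HepG2 cells, 24 h compound exposure, endogenous NF-kB-driven cis element; gain or loss scored versus DMSO.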

[4] = ATG_NRF2_ARE_CIS: Attagene CIS-FACTORIAL HepG2 Assay for human Nuclear Factor Erythroid 2 Related Factor 2 (NFR2) response to Antioxidant Response Elements (ARE) (AID 2282992); settings: HepG2 Attagene ARE/NRF2 reporter, transcription factor activity; actives raise or lower the signal
How it was run: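 Fluorescence intensity of reporter-specific cDNA fragments, separated by capillary electrophoresis, reflects mRNA induction in transfected HepG2 cells at 24 h. Activity is fitted bidirectionally, DMSO serving as baseline.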

[5] = ATG_Oct_MLP_CIS: Attagene CIS-FACTORIAL HepG2 Assay for human Octamer-Binding Transcription Factor (Oct) (AID 2282993); settings: HepG2 Attagene cis-factorial Oct reporter, mRNA; actives raise or lower the signal
How it was run: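 Transfected HepG2 cells, 24 h treatment. Reporter mRNA quantified by RT-PCR–capillary electrophoresis; bidirectional fitting against DMSO.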

[6] = target: Cellular tumor antigen p53 (Homo sapiens) (UniProt P04637); experiment: ATG_p53_CIS: Attagene CIS-FACTORIAL HepG2 Assay for human p53 Transcription Factor (AID 2282994); settings: HepG2 p53 cis-element reporter, Attagene mRNA; actives raise or lower the signal
How it was run: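 Transiently transfected HepG2 (multiple cis reporter transcription units); exposure 24 h; reporter RNA via RT-PCR, 6-FAM extension, 2 h HpaI digest at 37 C, CE detection; DMSO baseline.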

[7] = BSK_3C_TissueFactor: BioMAP Diversity Plus: 3C Assay for Tissue Factor Biomarker Activity (AID 2282997); settings: BioMAP 3C HUVEC, tissue factor biomarker readout; actives raise or lower the signal
How it was run: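 After a 24 h chemical exposure of primary human umbilical vein endothelial cells, Tissue Factor levels were quantified by ELISA.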

[8] = BSK_3C_uPAR: BioMAP Diversity Plus: 3C Assay for Urokinase-type plasminogen activator receptor (uPAR) Biomarker Activity (AID 2282998); settings: BioMAP 3C HUVEC, uPAR biomarker ELISA; actives raise or lower the signal
How it was run: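 Readout: ELISA for surface uPAR. System: human umbilical vein endothelial primary cells, 24 h after chemical exposure. Analysis: bidirectional fit, DMSO baseline.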

[9] = BSK_3C_VCAM1: BioMAP Diversity Plus: 3C Assay for Vascular cell adhesion molecule 1 (VCAM1) Biomarker Activity (AID 2282999); settings: BioMAP 3C HUVEC, VCAM1 ELISA, cytokine-stimulated; actives raise or lower the signal
How it was run: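 Vascular primary endothelium (human umbilical vein) was exposed to chemicals and assayed 24 h later. VCAM-1 levels came from ELISA, with DMSO serving as baseline for bidirectional fitting.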

[10] = ATG_NFI_CIS: Attagene CIS-FACTORIAL HepG2 Assay for human Nuclear Factor I (NFI) (AID 2282989); settings: HepG2 cis-regulatory reporter, NFI response element transcription; actives raise or lower the signal
How it was run: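 Reporter transcription driven by endogenous transcription factors in HepG2 cells; 24 h treatment. Quantitation by labelled RT-PCR fragments on capillary electrophoresis, gain- or loss-of-signal relative to DMSO.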

Measured: AC50

Sequence of Myc proto-oncogene protein (Homo sapiens) (P01106 whole entry, looked up): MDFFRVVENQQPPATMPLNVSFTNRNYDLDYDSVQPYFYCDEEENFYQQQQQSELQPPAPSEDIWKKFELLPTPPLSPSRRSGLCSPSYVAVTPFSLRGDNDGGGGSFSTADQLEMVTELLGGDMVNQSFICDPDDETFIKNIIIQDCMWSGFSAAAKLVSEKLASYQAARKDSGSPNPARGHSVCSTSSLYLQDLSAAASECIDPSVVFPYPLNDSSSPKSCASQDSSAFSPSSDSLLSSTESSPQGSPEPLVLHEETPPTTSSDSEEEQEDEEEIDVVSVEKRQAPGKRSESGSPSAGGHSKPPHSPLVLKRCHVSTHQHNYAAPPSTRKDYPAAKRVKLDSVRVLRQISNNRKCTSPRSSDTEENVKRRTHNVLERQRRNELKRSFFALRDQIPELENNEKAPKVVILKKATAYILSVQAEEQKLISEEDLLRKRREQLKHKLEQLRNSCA
Sequence of Nuclear respiratory factor 1 (Homo sapiens) (Q16656 whole entry, looked up): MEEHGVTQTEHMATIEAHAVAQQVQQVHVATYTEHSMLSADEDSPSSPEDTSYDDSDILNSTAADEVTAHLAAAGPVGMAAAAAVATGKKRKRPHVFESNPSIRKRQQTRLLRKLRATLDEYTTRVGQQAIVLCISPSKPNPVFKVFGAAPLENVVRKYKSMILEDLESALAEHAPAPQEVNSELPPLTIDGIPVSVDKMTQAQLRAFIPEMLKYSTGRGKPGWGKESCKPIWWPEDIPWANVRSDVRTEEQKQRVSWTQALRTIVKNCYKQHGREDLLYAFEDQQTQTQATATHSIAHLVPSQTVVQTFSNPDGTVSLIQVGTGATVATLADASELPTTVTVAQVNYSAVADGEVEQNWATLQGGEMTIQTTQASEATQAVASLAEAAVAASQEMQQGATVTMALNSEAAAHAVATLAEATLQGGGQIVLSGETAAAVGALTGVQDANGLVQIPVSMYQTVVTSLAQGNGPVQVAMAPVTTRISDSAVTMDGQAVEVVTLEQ
Sequence of Cellular tumor antigen p53 (Homo sapiens) (P04637 whole entry, looked up): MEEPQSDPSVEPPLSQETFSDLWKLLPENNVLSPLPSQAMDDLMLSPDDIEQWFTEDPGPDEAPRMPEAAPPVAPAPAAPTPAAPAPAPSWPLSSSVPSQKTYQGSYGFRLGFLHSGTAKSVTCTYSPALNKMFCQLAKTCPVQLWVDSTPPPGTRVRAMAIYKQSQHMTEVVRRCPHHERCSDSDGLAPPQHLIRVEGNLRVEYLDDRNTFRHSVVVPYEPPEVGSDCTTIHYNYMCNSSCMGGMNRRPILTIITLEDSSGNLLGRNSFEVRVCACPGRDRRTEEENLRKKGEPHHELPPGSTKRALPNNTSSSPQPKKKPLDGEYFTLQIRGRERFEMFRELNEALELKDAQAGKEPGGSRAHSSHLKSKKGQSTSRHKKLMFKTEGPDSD

CCc1cccc(C)c1N(C(=O)CS(=O)(=O)O)C(C)COC (centres undefined)
inactive: [1] | [2] | [3] | [4] | [5] | [6] | [7] | [8] | [9]

CC(Cl)COP(=O)(OCC(C)Cl)OCC(C)Cl (centres undefined)
inactive: [1] | [2] | [3] | [4] | [5] | [6] | [7] | [8] | [9]

CCOB(OCC)OCC
inactive: [1] | [2] | [3] | [4] | [5] | [6]

Oc1c(Cl)cc(Cl)c(Cl)c1Cl
active: [4] 27.1 µM | [5] 100 µM | [7] 23.8 µM | [8] 20 µM | [9] 20 µM
inactive: [1] | [2] | [3] | [6]

COC(=O)[C@H](Cc1ccccc1)NC(=O)[C@@H](N)CC(=O)O (H-Asp-Phe-OMe)
inactive: [1] | [2] | [3] | [4] | [5]

CCOC(=O)c1ccc(C)cc1
inactive: [1] | [2] | [3] | [4] | [5] | [6]

CCC(C)C(=O)OCCc1ccccc1 (centres undefined)
inactive: [1] | [2] | [3] | [4] | [5] | [6]

CCN(CC)c1cccc(C)c1
inactive: [1] | [2] | [3] | [4] | [5] | [6]

O=C(Oc1ccccc1)c1ccccc1C(=O)Oc1ccccc1
inactive: [1] | [2] | [5] | [6] | [7] | [8] | [9]
active: [4] 30.7 µM

CCCCNC(=S)NCCCC
inactive: [1] | [2] | [3] | [4] | [5] | [6]

N#CC1(N)CCCCC1
inactive: [1] | [2] | [4] | [5] | [6]

CCCCC1C(=O)N(c2ccccc2)N(c2ccccc2)C1=O
inactive: [1] | [2] | [3] | [5] | [6] | [7] | [9]
active: [4] 6.46 µM | [8] 10.2 µM

Cc1cccc(C(C)(C)C)c1O
inactive: [1] | [2] | [3] | [4] | [5] | [6]

C=Cc1ccc(OC(C)=O)cc1
inactive: [10] | [2] | [3] | [6]
active: [4] 6.87 µM | [5] 55.4 µM

CCCCCC(=O)OCC
inactive: [10] | [2] | [3] | [4] | [5] | [6]

CCC(C)(O)CCCC(C)C (centres undefined)
inactive: [10] | [2] | [3] | [4] | [5] | [6]

COc1ccc(-c2coc3cc(O)cc(O)c3c2=O)cc1
inactive: [10] | [2]
active: [4] 27.2 µM | [5] 39 µM | [6] 159 µM

Cn1cccc1
active: [10] 26.2 µM | [4] 29.5 µM
inactive: [2] | [3] | [5] | [6]

C1CCSC1
inactive: [10] | [2] | [3] | [4] | [5] | [6]

O=C1CCCCCCCCCCC1
inactive: [10] | [2] | [4] | [5] | [6] | [7] | [8] | [9]

Nc1ncnc2nc[nH]c12
inactive: [10] | [2] | [3] | [4] | [5] | [6]

CC(C)[N+](C)(CCOC(=O)C1c2ccccc2Oc2ccccc21)C(C)C
inactive: [10] | [2] | [3] | [4] | [5] | [6] | [7] | [8] | [9]

CC(=O)/C=C/C1C(C)=CCCC1(C)C (centres undefined)
inactive: [10] | [2] | [4] | [5]

CC1OC(=O)C(C)OC1=O (centres undefined)
inactive: [10] | [2] | [4] | [5] | [6]

COc1ccc(C(=O)c2ccccc2)c(O)c1
active: [3] 168 µM | [4] 100 µM
inactive: [10] | [2] | [5] | [6] | [7] | [8] | [9]

CCCCCCCC(=O)OCC
inactive: [10] | [2] | [3] | [4] | [5] | [6]

CCC(C)C(=O)OC (centres undefined)
inactive: [10] | [2] | [3] | [4] | [5] | [6]

Cc1ccc(S(=O)(=O)N=C=O)cc1
inactive: [10] | [2] | [3] | [4] | [5] | [6]

CCC1(C)C(=O)N(Cl)C(=O)N1Cl (centres undefined)
inactive: [2] | [3] | [6] | [7] | [8] | [9]
active: [4] 27.1 µM | [5] 27.4 µM

C=CC(C)(CCC=C(C)C)OC(=O)C=Cc1ccccc1 (centres undefined)
inactive: [10] | [2] | [3] | [5] | [6]
active: [4] 32.9 µM

CCCCCOC(=O)CCCCC
inactive: [10] | [2] | [3] | [4] | [5] | [6]
